{
  "source": "PubChem BioAssay AID648",
  "about": "(SRMLSC, 2007)",
  "note": "The campaign covered roughly 86,000 compounds. About 920 (1.1%) were called active. This is one part of a sample in which actives are shown more often than they occur. A number with no mark means an inactive call.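 How the source made its calls: active means viability at or below 30%; inactive means viability above 30%.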",
  "data": [
    {"assay": "endothelial cell growth inhibition – HUVEC, 384-well, primary screen (AID 648);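 further: 100% = median luminescence of DMSO-only cell control wells on each plate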", "details": "HUVEC proliferation, CellTiter-Glo luminescence, 72 h; stronger effect = lower value; screened at 10 µM (by protocol)", "values": [
      {"molecule": "COc1ccccc1C(=O)N1CC2(C)CC1CC(C)(C)C2", "note": "(centres undefined)", "viability": "94%"},
      {"molecule": "CCCN(Cc1cc2cccc(C)c2[nH]c1=O)S(C)(=O)=O", "viability": "95.8%"},
      {"molecule": "COc1ccccc1N1CCN(Cc2nnnn2CCc2ccccc2)CC1", "viability": "100%"},
      {"molecule": "Cc1cc(-n2nc(C)cc2C)n2nc(C)c(-c3ccccc3)c2n1", "viability": "106%"},
      {"molecule": "COC(=O)C(C(=O)Nc1cccc(C)n1)C1CCCCCC1", "note": "(centres undefined)", "viability": "88.7%"},
      {"molecule": "CC(=O)Nc1ccc(NC(=O)CSCc2cnn(-c3ccccc3)c2-n2cccc2)cc1", "viability": "89.5%"},
      {"molecule": "CC(C)(C)n1nnnc1C(c1ccc(F)cc1)N1CCN(Cc2ccc3c(c2)OCO3)CC1", "note": "(centres undefined)", "viability": "89%"},
      {"molecule": "CC(C)Cn1c(N)c(C(=O)NCc2cccs2)c2nc3ccccc3nc21", "viability": "3.01% (active)"},
      {"molecule": "c1ccc(-c2nc(NCc3ccco3)c3ccccc3n2)cc1", "viability": "85.5%"},
      {"molecule": "O=C1c2ccccc2C(=O)N1CCCc1nc(-c2ccccc2)no1", "viability": "111%"},
      {"molecule": "COc1ccc(-n2nnnc2SCc2nc(N)nc(N3CCOCC3)n2)cc1", "viability": "96.3%"},
      {"molecule": "N#CCSc1nc2ccc(N3CCOCC3)cc2c(=O)n1CCc1ccccc1", "viability": "90.5%"},
      {"molecule": "CN(C)CCNC(CC(=O)Nc1ccc(Cl)c(Cl)c1)C(=O)O", "note": "(centres undefined)", "viability": "93.2%"},
      {"molecule": "CN1CCN(CC(=O)Nc2sc3c(c2C#N)CCC(C(C)(C)C)C3)CC1", "note": "(centres undefined)", "viability": "2.13% (active)"},
      {"molecule": "Brc1ccc(-c2nnc(-c3ccccc3)o2)o1", "viability": "90.9%"},
      {"molecule": "FC(F)(F)c1nnc2ccc(N3CCN(c4ccccc4)CC3)nn12", "viability": "85.4%"},
      {"molecule": "O=C(C(NS(=O)(=O)c1cccc2nsnc12)c1ccccc1)N1CCN(c2ccccc2)CC1", "note": "(centres undefined)", "viability": "101%"},
      {"molecule": "COc1ccccc1-n1nnnc1S(=O)(=O)Cc1ccc(Cl)cc1", "viability": "11.8% (active)"},
      {"molecule": "CCn1c(/C=C/c2ccc([N+](=O)[O-])o2)nc2ccccc2c1=O", "viability": "4.01% (active)"},
      {"molecule": "COc1cc(/C=C(\\C#N)c2nc3c(s2)CC(C)CC3)ccc1O", "note": "(centres undefined)", "viability": "83.7%"},
      {"molecule": "CCn1c(SCC(=O)Nc2ccc(S(=O)(=O)Nc3onc(C)c3C)cc2)nnc1-c1ccccc1", "viability": "89.5%"},
      {"molecule": "CCn1nnnc1SCC(=O)c1ccc(C)cc1C", "viability": "92.1%"},
      {"molecule": "O=C(O)[C@@H]1CCCN1c1ncnc2sc3c(c12)CCC3", "viability": "99%"},
      {"molecule": "CCn1c(COc2ccc(OC)cc2)nnc1SCC(=O)Nc1cc(OC)ccc1OC", "viability": "98%"},
      {"molecule": "Cc1cc(C)cc(NC(=O)c2cccc(NC(=O)C3C4CC5OC(=O)C3C5C4)c2)c1", "note": "(centres undefined)", "viability": "92.7%"},
      {"molecule": "CCN(c1ccccc1)S(=O)(=O)c1ccc(C(=O)Nc2nccs2)cc1", "viability": "104%"},
      {"molecule": "O=[n+]1c2c(n([O-])c3cc(Br)ccc31)CCC2", "viability": "94.2%"},
      {"molecule": "O=C(NC1CCCCC1)c1ccc(CNc2c(N3CCOCC3)c(=O)c2=O)cc1", "viability": "105%"},
      {"molecule": "CCCCOC(=O)Cn1c(=N)n(CCN(CC)CC)c2ccccc21", "viability": "104%"},
      {"molecule": "CCSc1nnc(NC(=O)Cc2ccccc2OC)s1", "viability": "93.5%"},
      {"molecule": "Cc1ccc(OCC(=O)N/N=C\\c2ccco2)c(C)c1", "viability": "93%"},
      {"molecule": "CCc1nnc(NC(=O)CSc2nc3ccccc3c(=O)n2CCCOC)s1", "viability": "90.7%"},
      {"molecule": "CCCc1nc(NCc2ccc3c(c2)OCO3)c2nnn(Cc3ccccc3Cl)c2n1", "viability": "73.6%"},
      {"molecule": "CCCCCCc1cc2cc(-c3nnc(-c4cccc(OC)c4)o3)c(=O)oc2cc1O", "viability": "31.1%"},
      {"molecule": "Cc1ccc(-c2csc(SCC(=O)Nc3cc(C)on3)n2)cc1", "viability": "100%"},
      {"molecule": "COc1ccc(-c2cc(C)nc3nc(N)nn23)cc1", "viability": "86.4%"},
      {"molecule": "COc1ccc(N(CC(=O)NC2CCCCC2)S(=O)(=O)c2c(C)[nH]c(=O)[nH]c2=O)cc1", "viability": "96.7%"},
      {"molecule": "OCCN1CCOCCOCCN(CCO)CCN(CCO)CC1", "viability": "105%"},
      {"molecule": "Cc1ccc(NC(=S)NC(NC(=O)Cc2cccc3ccccc23)C(Cl)(Cl)Cl)cc1", "note": "(centres undefined)", "viability": "4.6% (active)"},
      {"molecule": "OCCCN1c2ccccc2Nc2nnc(-c3ccccc3)cc21", "viability": "69.2%"},
      {"molecule": "C=C(C)COc1ccc(-c2n[nH]c(C)c2-c2ccccc2)c(O)c1", "viability": "54%"},
      {"molecule": "O=c1c2ccccc2nc(N/N=C/c2ccccc2)n1O", "viability": "101%"},
      {"molecule": "O=C(Nc1ccccc1)c1ccc2c(c1)OCO2", "viability": "94%"},
      {"molecule": "O=C1CCCc2c1[nH]c1ccc(Br)cc21", "viability": "16.3% (active)"},
      {"molecule": "COc1ccc(CC(=O)Nc2ccc(-c3nnc(-c4ccc(C)cc4)o3)cc2)cc1", "viability": "61.7%"},
      {"molecule": "C=C(C)CSc1nnc(-c2ccc(C)cc2)n1N", "viability": "93.8%"},
      {"molecule": "COc1ccc(/C=C/C(=O)Nc2c(C)nn(C)c2C)cc1COc1ccc(Br)cc1", "viability": "46.5%"},
      {"molecule": "CC(C)CC[n+]1ccn(C2=C([O-])c3ccccc3C(=O)/C2=N\\S(=O)(=O)c2ccccc2)c1", "viability": "20.6% (active)"},
      {"molecule": "Cc1nc2c(-c3ccccc3)c(C)[nH]n2c(=O)c1Cl", "viability": "12% (active)"},
      {"molecule": "CC1=C/C(=N\\OS(=O)(=O)c2ccccc2)C=CC1=O", "viability": "1.29% (active)"},
      {"molecule": "CCC1(C)Cc2c(sc3nc4n(c(=O)c23)CCCS4)CO1", "note": "(centres undefined)", "viability": "101%"},
      {"molecule": "Cc1ccc(C(CC(=O)O)Nc2nc(N3CCCCC3)nc(N3CCCCC3)n2)cc1", "note": "(centres undefined)", "viability": "99.9%"},
      {"molecule": "COc1cccc2c1OCC1COc3c(c(=O)n(C)c(=O)n3C)C21", "note": "(centres undefined)", "viability": "104%"},
      {"molecule": "Cc1[nH]n(-c2cccc(Cl)c2)c(=O)c1-c1ccc(Cl)cc1", "viability": "63.2%"},
      {"molecule": "Cc1ccc(NC(=O)CCN2CCc3ccccc3C2)cc1", "viability": "103%"},
      {"molecule": "Cc1c(C=O)c2ccccn2c1C(=O)c1ccncc1", "viability": "97%"},
      {"molecule": "COc1ccc(-n2c(SCC(=O)Nc3sc4c(c3C#N)CCCC4)nnc2-c2ccc(O)cc2)cc1", "viability": "3.66% (active)"},
      {"molecule": "CCOC(=O)c1cnc(SCc2nc(N)nc(Nc3ccc(OC)cc3)n2)nc1N", "viability": "111%"},
      {"molecule": "O=C(O)CCC(=O)NCc1ccc2[nH]c3c(c2c1)CCCC3", "viability": "98.8%"},
      {"molecule": "CC(C)(C)c1cc(=O)n2c(nc3ccccc32)[nH]1", "viability": "103%"},
      {"molecule": "Cc1nc(SCC(=O)Nc2cc(C)on2)c2c3c(sc2n1)CCCC3", "viability": "75.7%"},
      {"molecule": "Cc1nc(NC(=O)CN(C)S(=O)(=O)c2ccc(Cl)cc2)sc1C", "viability": "101%"},
      {"molecule": "Fc1ccc(-n2c(Cc3ccccc3)nnc2SCc2nc(-c3ccc(Cl)cc3)no2)cc1", "viability": "76.6%"},
      {"molecule": "C=CCn1c(N)cc(=O)nc1SCC(=O)Nc1cccc2ccccc12", "viability": "103%"}
    ]}
  ]
}
